Source: PubChem (Columbia University Molecular Screening Center)
VCAM1 TNFa inh – reduces TNF alpha induced VCAM1 expression in HUVEC | inhibition, % at 2 µM | 95,000 compounds, 0.48% hits | HUVEC TNFa-induced VCAM-1 immunofluorescence, high-content imaging;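 active means inhibition above the batch mean plus 3 SD, with images confirmed as a hit by eye, cut at about 37% in these data; inconclusive means inhibition above that limit but hit not confirmed in images; inactive means inhibition not above that limit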;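 further: 0% = TNF-stimulated DMSO wells and 100% = unstimulated control wells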
IL1B NFkB inh – blocks IL-1B driven NFkB nuclear translocation in HUVEC cells; HUVEC IL-1B NFkB p65 nuclear translocation imaging; AID 796; inhibition, % at 2 µM; 94,000 compounds, 0.43% hits;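 active means inhibition above about 30% together with a positive call from visual inspection of the well image, limit read from the data; inconclusive means inhibition above a set limit but visual check negative; inactive means inhibition not above a set limit, visual check negative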;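 further: nuclear over cytoplasmic p65 intensity ratio measured by imaging; 0% = IL-1B stimulated DMSO wells and 100% = unstimulated DMSO wells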
TNFa cytotox – toxic to HUVEC cells under TNF alpha stimulation; HUVEC TNFalpha-stimulated, Hoechst cell count, imaging; cell count reduction, % at 2 µM; 93,000 compounds, 0.17% hits; AID 848;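 active means cell count reduction exceeding the screen mean by over 5 SD, scaled to untreated wells per plate, cut at about 78% in these data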;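 further: cells counted after 24 h of TNF alpha exposure following the 1 h pretreatment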
IL1B NFkB pot – enhances IL-1B driven NFkB nuclear translocation. HUVEC IL-1B NFkB p65 nuclear translocation imaging. 94,000 compounds, 0.3% hits. activation, % at 2 µM;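 active means activation above 40%, about the mean plus 3 SD, also judged a hit on visual image review; inconclusive means activation above 40% but not a hit on visual review; inactive means activation not above 40% and no visual hit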;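 further: percent activation is computed from the nuclear over cytoplasmic p65 intensity ratio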
HUVEC tox IL1B – toxic to HUVEC cells under IL-1B stimulation; cell count reduction, % at 2 µM; 94,000 compounds, 0.41% hits; HUVEC cell count loss, Hoechst imaging, IL-1B stimulated;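 active means cell count reduction more than 3 SD above the screen-wide mean, cut at about 70% in these data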;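 further: normalized per plate to untreated control cells as the no-loss baseline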
Numbers without * were called inactive; u = inconclusive; x = no result shown. Sampled rows, rich in hits. Any-hit rate of the full collection: about 1.5%.

SMILES | VCAM1 TNFa inh | IL1B NFkB inh | TNFa cytotox | IL1B NFkB pot | HUVEC tox IL1B
C=CCn1c(SCc2c(C(=O)OC)sc(N)c2C(=O)OC)nnc1-c1ccc(Br)cc1 | 19 | -25 | 1 | 25 | -20
Cc1n[nH]c(=O)nc1NCc1ccccc1 | 89* | -7 | 77 | 7 | -22
CCOC(=O)CSc1nc2ccccc2c(=O)n1CCC(=O)NCCc1ccc(OC)c(OC)c1 | 0 | -23 | -7 | 23 | -2
COc1ccccc1C1/C(=C(/O)c2ccccc2)C(=O)C(=O)N1CC(C)O (stereo unspecified) | -2 | 10 | -11 | -10 | -19
O=C(CN1CCCCCC1=O)OCc1ncc(-c2ccccc2)o1 | 90* | 5 | 70 | -5 | 31
CCNc1nc(NCC)nc(SCCOC(=O)COc2ccc(Cl)cc2Cl)n1 | -6 | 18 | -29 | -17 | -15
CN(CC(=O)NCc1ccncc1)S(=O)(=O)c1ccc(F)cc1 | u | -29 | 100* | 29 | -34
CCCc1n[nH]c2c1/C(=N\O)CCC2 | -3 | -9 | -6 | 9 | -88
CC(NC(=O)c1ccco1)c1cccc2ccccc12 (stereo unspecified) | 15 | 98* | -2 | -98 | 78*
CCOC(=O)C(C(=O)NCc1ccc(F)cc1)c1ncc(C(F)(F)F)cc1Cl (stereo unspecified) | 3 | 20 | 12 | -19 | 86*
C/C(=N\O)c1ccc2c3ccccc3n(C)c2c1 | 41* | -21 | 29 | 21 | -1
Cc1ccc(-c2nn3c(C)nnc3s2)cc1NC(=O)CSc1ccc(Cl)cc1 | 19 | -63 | 3 | 63* | -14
Cc1ccc(SCc2[nH]nc3c2C(c2cccnc2)C(C#N)=C(N)O3)cc1 (stereo unspecified) | 1 | -4 | -18 | 4 | -22
CC(C)(C)S(=O)(=O)c1c(C(=O)O)cccc1C(=O)O | -3 | -13 | -36 | 13 | -21
Cc1ccccc1-n1cnc2cc(NCc3cccs3)ccc21 | -4 | 26 | 9 | -26 | -15
Oc1ccc(/C=N/NC2=NCCCCC2)cc1 | 6 | 5 | -1 | -5 | -3
COC(=O)CSc1nnc(CNC(=O)c2cc(OC)c(OC)c(OC)c2)n1C | 1 | 12 | -14 | -12 | 78*
CC(C)(C)c1ccc(CN2C3=NCCCN3c3ccccc32)cc1 | 6 | 21 | -17 | -21 | 75*
C=CCn1c(SCC(=O)c2ccc(OC)cc2)nnc1C(C)NC(=O)c1cccs1 (stereo unspecified) | 31 | 49* | -15 | -49 | 94*
COc1cc(CC(=O)Nc2ccc(S(=O)(=O)N(C)C)cc2)cc(OC)c1OC | 10 | -1 | -11 | 1 | -30
Cc1nc(Nc2ccc3c(c2)OCCO3)c2oc3ccccc3c2n1 | 10 | -87 | 6 | 87* | 5
COc1cccc(Nc2ncc(C(=O)O)c3ccccc23)c1 | 10 | -4 | -5 | 4 | 15
Cc1cc(C)cc(OCc2nnc(SCC(=O)N3CCN(c4ccccc4)CC3)o2)c1 | 100* | -7 | x | 7 | -9
CCOc1cc(/C=C\c2[nH]c(=O)[nH]c(=O)c2[N+](=O)[O-])ccc1OC(C)CC (stereo unspecified) | -4 | -48 | 17 | 47* | -67
CC(C)(C)NC(=O)c1cc(F)c(F)cc1Cl | 4 | 1 | -9 | -1 | 12
SMILES | VCAM1 TNFa inh | IL1B NFkB inh | TNFa cytotox | IL1B NFkB pot | HUVEC tox IL1B
CC(C)OCCCNC(=O)CCSc1ccc(Cl)cc1 | 1 | -13 | 6 | 13 | 3
CCCc1[nH]nc2c1C(c1cccnc1)C(C#N)=C(N)O2 (stereo unspecified) | 87* | 2 | 82* | -3 | -30
Cc1ccc(C)c2c1[nH]c1ccc([N+](=O)[O-])cc12 | 10 | -25 | -4 | 25 | -9
CC(NC(=O)COC(=O)CCNC(=O)c1ccco1)C12CC3CC(CC(C3)C1)C2 (stereo unspecified) | 3 | -63 | -13 | 63* | -44
CCn1c(N2CCN(C(=S)NCCc3ccccc3)CC2)nc2ccccc21 | 11 | -3 | 9 | 3 | 7
CCOc1ccc(N(CC(N)=O)S(=O)(=O)c2ccc(F)cc2)cc1 | 4 | 6 | -35 | -6 | 25
Cc1ccc2nc(SCC(=O)Nc3ccc4sc(C)nc4c3)c(C#N)cc2c1 | -9 | -8 | -11 | 8 | 2
Cc1c(NS(=O)(=O)c2cccc(C(=O)NCc3ccncc3)c2)c(=O)n(-c2ccccc2)n1C | 15 | -42 | -3 | 42* | 8
O=C(Nc1cccc2cccnc12)c1cccnc1 | 11 | -30 | -34 | 30 | -4
